Screening results from PubChem.
Most compounds without a hit are left out; they make up all but 8.2% or so of the library.
SW480 rereplic = A quantitative high throughput screen for small molecules that induce DNA re-replication in SW480 colon adenocarcinoma cells. AID 624297, 2012. 340,000 compounds, 1.8% hits. Potency, µM (titrated, usually from 46.1 µM), without a hit: at the highest dose re-replication activation, most hits filed as activators. SW480 DNA re-replication, Hoechst DNA content imaging, 48 h; note: % of control where 0% means no effect; nearly all actives have a fitted effect of over 55% in size
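Treated cells incubate 48 hr (37 C, 5% CO2), are stained 40 min with Hoechst, and nuclear fluorescence is enumerated; a rise in nuclei with high DNA signal marks re-replication.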
KB-3-1 cytotox = qHTS assay for MDR1-selective chemotherapeutics: Primary screen using the parental adenocarcinoma cell KB-3-1 | KB-3-1 viability, CellTiter-Glo ATP luminescence, 72 h | 400,000 compounds, 1.4% hits | Potency, µM (doses to about 46.1 µM), usual class: cytotoxic; note: % is set by controls: 0 for no effect and ±100 for the full control effect; nearly all actives have a fitted effect of over 60% in size
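KB-3-1 cells, DMEM (no phenol red) + 10% FBS; compound by pin transfer, 72 h, 37 °C. Readout: CellTiter-Glo luminescence after 10 min. Data normalized, curve-fitted.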
ELG1 repair inh = qHTS screen for small molecules that inhibit ELG1-dependent DNA repair in human embryonic kidney (HEK293T) cells expressing luciferase-tagged ELG1. HEK293T ELG1-luciferase reporter, luminescence, 16 h; DNA damage induced by 5-fluorouridine. Potency, µM (doses to about 46.1 µM), without a hit: at the highest dose activity change, negative = inhibition, hits mostly inhibitors. 330,000 compounds, 2.3% hits; note: % is set by controls: 0 for no effect and ±100 for the full control effect; nearly all actives have a fitted effect of over 55% in size
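Step one: seed 2,000 cells per well. Step two: pin-transfer compound or DMSO alongside 5-fluorouridine. Step three: incubate 16 hr, 37 °C, 5% CO2. Step four: add ONE-Glo, wait 30 min, read luminescence.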
KB-V1 MDR tox = qHTS assay for MDR1-selective chemotherapeutics: Primary screen using the drug-selected MDR subline cells KB-V1 | 400,000 compounds, 3.4% hits | AID 1347076, 2019 | Potency, µM (titrated, usually from 46.1 µM), usual class: cytotoxic | KB-V1 MDR cells viability, CellTiter-Glo, 72 h; note: % is set by controls: 0 for no effect and ±100 for the full control effect; nearly all actives have a fitted effect of over 60% in size
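Following 72 h at 37 degrees C with compound, KB-V1 cell viability was read by CellTiter-Glo luminescence, medium being phenol-red-free DMEM plus 10% FBS; concentration-response parameters came from normalized, curve-fitted qHTS data.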
MCF10A rerep = A quantitative high throughput screen for small molecules that induce DNA re-replication in MCF 10a normal breast cells; MCF 10A DNA re-replication, Hoechst nuclear intensity, 48 h; Potency, µM (highest dose often 46.1 µM), for the others: at the highest dose activity, positive = re-replication, actives largely listed as activators; 350,000 compounds, 2.9% hits; AID 624296, 2012; note: % of control where 0% means no effect; nearly all actives have a fitted effect of over 50% in size
* hit, by the source's call; [ ] = remark or other dose. Calls come from the whole dose curve; as a rule, active = well fitted curve in the direction sought with a large enough effect; inconclusive = small, poorly fitted or top-dose-only effect, or another doubt; inactive = no such curve, though single readings can be large; an effect the other way counts as inactive or inconclusive. Potency is the fitted concentration of half-maximal effect.

`CNC(=O)OCc1cocc1COC(=O)NC` gave KB-3-1 cytotox inactive and KB-V1 MDR tox inactive.
Screening COc1ccc(C(=O)C2CCCN(C(=O)c3ccccc3C(C)=O)C2)cc1F (centres undefined) returned SW480 rereplic 8%, KB-3-1 cytotox inactive, ELG1 repair inh 0%, KB-V1 MDR tox inactive and MCF10A rerep 1%.
Screening COc1ccc(NS(=O)(=O)c2cc(NC(=O)COc3ccc(OC)cc3)ccc2N2CCOCC2)cc1 returned SW480 rereplic -4%, KB-3-1 cytotox inactive, ELG1 repair inh -13%, KB-V1 MDR tox 2.3µM* and MCF10A rerep -2%.
`COc1cc(CNCCc2ccc(S(N)(=O)=O)cc2)ccc1OCc1ccc(Cl)cc1` gave SW480 rereplic inconclusive, KB-3-1 cytotox inconclusive, ELG1 repair inh -13%, KB-V1 MDR tox inconclusive and MCF10A rerep 13µM*.
For O=C(/C(=C(\O)c1ccccc1)c1nc2ccccc2[nH]1)c1ccccc1 the results were SW480 rereplic -2%, KB-3-1 cytotox inconclusive, ELG1 repair inh -20%, KB-V1 MDR tox inconclusive and MCF10A rerep inconclusive.
For CCN(CC)CCN(Cc1cc2cc3c(cc2[nH]c1=O)OCCO3)C(=O)NC1CCCCC1 the results were SW480 rereplic 1%[9.22 µM], KB-3-1 cytotox inactive, ELG1 repair inh inconclusive, KB-V1 MDR tox inactive and MCF10A rerep 3%.
Screening Cc1ccc(S(=O)(=O)Nc2ccc(-c3csc(-c4ccccc4)n3)cc2)cc1 returned SW480 rereplic inconclusive, KB-3-1 cytotox inactive, ELG1 repair inh 3%, KB-V1 MDR tox inconclusive and MCF10A rerep 12µM*.
`CC(C)n1ncc2c(C(=O)Nc3cccc(C#N)c3)cc(C3CC3)nc21` gave SW480 rereplic -20%, KB-3-1 cytotox inconclusive, ELG1 repair inh inconclusive, KB-V1 MDR tox inactive and MCF10A rerep 23µM*.
Screening O=C(COc1ccccc1)Nc1ccccc1N1CCCCC1 returned SW480 rereplic 1%, KB-3-1 cytotox inactive, ELG1 repair inh -16%, KB-V1 MDR tox inactive and MCF10A rerep inconclusive.
`CCCCNc1c(-c2ccc(F)cc2)nc2nc(C)cc(C)n12` gave KB-3-1 cytotox inconclusive and KB-V1 MDR tox inactive.
Screening CC(C)(C)c1ccc(C(=O)Nc2sc3c(c2C(=O)O)CCC3)cc1 returned SW480 rereplic -4%, KB-3-1 cytotox 3.3µM*, ELG1 repair inh 3.7µM*, KB-V1 MDR tox inconclusive and MCF10A rerep 21µM*.
Screening CN(C)C(=O)c1cc(C(=O)c2ccc(F)cc2F)c[nH]1 returned SW480 rereplic 3%, KB-3-1 cytotox inactive, ELG1 repair inh inconclusive, KB-V1 MDR tox inactive and MCF10A rerep 2%.
O=S(=O)(Nc1ccccc1N1CCOCC1)c1ccc(Cl)cc1 was read as SW480 rereplic inconclusive, KB-3-1 cytotox inactive, ELG1 repair inh 9%, KB-V1 MDR tox inconclusive and MCF10A rerep -4%.
For CCOC(=O)N1CCN(C(=O)c2cccc(S(=O)(=O)Nc3ccccc3Cl)c2)CC1 the results were SW480 rereplic -4%, KB-3-1 cytotox inactive, ELG1 repair inh 5%, KB-V1 MDR tox 18µM* and MCF10A rerep 0%.
`O=c1cc(-c2ccco2)oc2c1ccc1ccccc12` gave SW480 rereplic 1%, KB-3-1 cytotox inactive, ELG1 repair inh inconclusive, KB-V1 MDR tox inactive and MCF10A rerep 9%.
COc1cccc(N=CNc2cccc(OC)c2)c1 was read as SW480 rereplic -3%, KB-3-1 cytotox inactive, KB-V1 MDR tox inactive and MCF10A rerep -1%.
`Cc1ccc(S(=O)(=O)NCCC(=O)Nc2ccncc2)cc1C` gave SW480 rereplic 0.65µM*, KB-3-1 cytotox inactive, ELG1 repair inh -27%, KB-V1 MDR tox inactive and MCF10A rerep 12%.
Screening CSCCC(NS(=O)(=O)c1ccc(C)cc1C)C(=O)Nc1cccnc1 (centres undefined) returned SW480 rereplic 1%, KB-3-1 cytotox inactive, ELG1 repair inh 14%, KB-V1 MDR tox inactive and MCF10A rerep 2%.
Screening Cc1cccc(C(=O)NC(C(=O)Nc2nc(-c3ccccn3)cs2)C(C)C)c1 (centres undefined) returned SW480 rereplic -4%, KB-3-1 cytotox inactive, ELG1 repair inh 2.9µM*, KB-V1 MDR tox inconclusive and MCF10A rerep 17%.
Screening Cc1c(C(=O)c2no[n+]([O-])c2C(=O)c2cnn(C)c2C)cnn1C returned SW480 rereplic inconclusive, KB-3-1 cytotox inconclusive, ELG1 repair inh -22%, KB-V1 MDR tox inactive and MCF10A rerep 11µM*.
For Cc1cc(C)nc(N2CCCC(C(=O)Nc3cc(F)ccc3C)C2)n1 (centres undefined) the results were SW480 rereplic -2%, KB-3-1 cytotox inactive, ELG1 repair inh -18%, KB-V1 MDR tox 16µM* and MCF10A rerep -4%.
Cc1oc(-c2cc(Cl)cc(Cl)c2)cc1C(=O)NCCc1ccccc1 was read as SW480 rereplic -3%, KB-3-1 cytotox inactive, ELG1 repair inh -3%, KB-V1 MDR tox inconclusive and MCF10A rerep 15µM*.
For CSc1ccc(C2NC(=O)c3ccccc3N2)cc1 (centres undefined) the results were SW480 rereplic 9.2µM*, KB-3-1 cytotox inconclusive, KB-V1 MDR tox inconclusive and MCF10A rerep 16µM*.
CCCCn1c(N)c(N(CCOC)C(=O)COC(=O)CCOc2ccccc2)c(=O)[nH]c1=O was read as SW480 rereplic -16%, KB-3-1 cytotox inactive, ELG1 repair inh 28%, KB-V1 MDR tox inconclusive and MCF10A rerep 1%.
Screening CCOC(=O)c1c(C=O)c(C)n(Cc2ccc(Cl)cc2)c1C returned SW480 rereplic 1%, KB-3-1 cytotox inactive, ELG1 repair inh inconclusive, KB-V1 MDR tox 3.7µM* and MCF10A rerep 12µM*.
For O=C(Nc1ccc2c(c1)OCO2)c1ccc(NC2CC2)c([N+](=O)[O-])c1 the results were SW480 rereplic inconclusive, KB-3-1 cytotox inconclusive, ELG1 repair inh -22%, KB-V1 MDR tox 15µM* and MCF10A rerep inconclusive.
CC(=O)N1c2ccc(S(=O)(=O)N3CCC(C(=O)Nc4ccc(C)cn4)CC3)cc2CC1C (centres undefined) was read as SW480 rereplic -4%, KB-3-1 cytotox 16µM*, ELG1 repair inh inconclusive, KB-V1 MDR tox inactive and MCF10A rerep -1%.
Screening O=C(Nc1ccccc1)c1ccc(=O)[nH]n1 returned SW480 rereplic -14%, KB-3-1 cytotox inactive, ELG1 repair inh 27%, KB-V1 MDR tox inactive and MCF10A rerep -1%.
`O=C(Nc1ccccc1)N(Cc1ccccc1)C1=NCCS1` gave SW480 rereplic -1%, KB-3-1 cytotox inactive, ELG1 repair inh 20%, KB-V1 MDR tox inactive and MCF10A rerep -1%.
